Measured values reported in PubChem BioAssay (NCATS).
Inconclusive results are not listed. Activity calls are given as the source filed them. The call rests on the fitted dose curve; in most records, active means well fitted curve in the direction sought with a large enough effect; inconclusive means small, poorly fitted or top-dose-only effect, or another doubt; inactive means no such curve, though single readings can be large; an effect the other way counts as inactive or inconclusive.

Key:
[1] = qHTS of pediatric cancer cell lines to identify multiple opportunities for drug repurposing: Primary screen for U-2 OS cells (AID 1347096); further: nearly all actives have a fitted effect of over 50% in size
Procedure, shortened: (§1)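 Cells (500-1,000/well) rested 5 h, then received compounds for 48 h; metabolically active cells were measured by CellTiter-Glo luminescence. Final concentrations spanned up to 46 µM (MIPE, 11-point) or 0.59 nM-46 µM (NPC, 8-point) in primary screens, 11-point in follow-ups.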

[2] = qHTS of pediatric cancer cell lines to identify multiple opportunities for drug repurposing: Primary screen for Saos-2 cells (AID 1347097); further: nearly all actives have a fitted effect of over 40% in size
Procedure, shortened: (§2)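 Plated cells (500-1,000 per well, growth media) were allowed to settle for 5 hours, treated with compound dilutions for 48 hours, then lysed with CellTiter-Glo for 15 min at room temperature before luminescence reading.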

[3] = qHTS of pediatric cancer cell lines to identify multiple opportunities for drug repurposing: Primary screen for SK-N-SH cells (AID 1347098);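 further: DMSO served as neutral control and bortezomib at 2.3 µM as positive control; nearly all actives have a fitted effect of over 65% in size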
Procedure, shortened: as §1

[4] = qHTS of pediatric cancer cell lines to identify multiple opportunities for drug repurposing: Primary screen for NB1643 cells (AID 1347099); further: nearly all actives have a fitted effect of over 50% in size
Procedure, shortened: as §2

[5] = qHTS of pediatric cancer cell lines to identify multiple opportunities for drug repurposing: Primary screen for LAN-5 cells (AID 1347100)
Procedure, shortened: as §1

[6] = qHTS of pediatric cancer cell lines to identify multiple opportunities for drug repurposing: Primary screen for BT-12 cells (AID 1347101); further: nearly all actives have a fitted effect of over 25% in size
Procedure, shortened: as §1

[7] = qHTS of pediatric cancer cell lines to identify multiple opportunities for drug repurposing: Primary screen for Rh18 cells (AID 1347102); further: nearly all actives have a fitted effect of over 65% in size
Procedure, shortened: as §1

[8] = qHTS of pediatric cancer cell lines to identify multiple opportunities for drug repurposing: Primary screen for OHS-50 cells (AID 1347103); further: nearly all actives have a fitted effect of over 40% in size
Procedure, shortened: as §1

[9] = qHTS of pediatric cancer cell lines to identify multiple opportunities for drug repurposing: Primary screen for RD cells (AID 1347104); further: nearly all actives have a fitted effect of over 55% in size
Procedure, shortened: as §2

[10] = qHTS of pediatric cancer cell lines to identify multiple opportunities for drug repurposing: Primary screen for MG 63 (6-TG R) cells (AID 1347105); further: nearly all actives have a fitted effect of over 50% in size
Procedure, shortened: as §2

Measured: Potency

NCCNc1cccc2ccccc12
inactive: all assays above

O=C(Nc1ccc([N+](=O)[O-])cc1)Nc1ccc([N+](=O)[O-])cc1
inactive: all assays above

Cc1cccc(C)c1NC(=O)CN1CCCC1
inactive: all assays above

NS(=O)(=O)c1cc(C(=O)O)cc(N2CCCC2)c1Oc1ccccc1
inactive: all assays above

CCCCNC(=O)NS(=O)(=O)c1ccc(N)cc1
inactive: all assays above

Cc1cc2c(OCC(CNC(C)(C)C)OC(=O)c3ccccc3)cccc2[nH]1 (stereo unspecified)
inactive: all assays above

OCc1ccccn1
inactive: all assays above

Cc1cc(C)cc(OCC2CNC(=O)O2)c1 (stereo unspecified)
inactive: all assays above

Cc1cc(-c2ccccc2)nnc1NCCN1CCOCC1
inactive: all assays above

O=C(O)c1ccc(S(=O)(=O)N(Cl)Cl)cc1
inactive: all assays above

NS(=O)(=O)c1ccc(Cl)c(S(N)(=O)=O)c1
inactive: all assays above

CC1=C(C(=O)O)N2C(=O)[C@@H](NC(=O)[C@H](N)c3ccccc3)[C@H]2SC1
inactive: all assays above

O=C(O)CCC(=O)Nc1ccc(S(=O)(=O)Nc2nccs2)cc1
inactive: all assays above

CCCCC(CC)COC(=O)c1ccc(N(C)C)cc1 (stereo unspecified)
inactive: all assays above

O=C(O)C1(C(=O)O)CCC1.[NH2-].[NH2-].[Pt+2]
inactive: all assays above

CC(C(=O)O)c1cccc(Oc2ccccc2)c1 (stereo unspecified)
inactive: all assays above

COc1cc(NS(=O)(=O)c2ccc(N)cc2)ncn1
inactive: all assays above

CC(C)NCC(O)c1ccc2ccccc2c1 (stereo unspecified)
inactive: all assays above

COc1ccc(/C=N/NC(=O)c2ccncc2)cc1OC
inactive: all assays above

CC(C)[C@@H]1CC[C@@H](C)CC1=O
inactive: all assays above

Cc1cc(NS(=O)(=O)c2ccc(N)cc2)nc(C)n1
inactive: all assays above

NC(=O)C1(N2CCCCC2)CCN(CCCC(=O)c2ccc(F)cc2)CC1
inactive: all assays above

NCCNC(=O)c1ccc(Cl)cn1
inactive: all assays above

CN1CCN(C2=Nc3ccccc3Sc3ccc(Cl)cc32)CC1
not listed: [8] | [10]
inactive: all other assays above

Nc1ccc(C(=O)NCC(=O)O)cc1
not listed: [8]
inactive: all other assays above

OC(C#CCN1CCCC1)(c1ccccc1)c1ccccc1
not listed: [8]
inactive: all other assays above

CC(C)(C)CC(C)(C)c1ccc(O)c(-n2nc3ccccc3n2)c1
not listed: [8]
inactive: all other assays above

CCOC(=O)[C@H](CCc1ccccc1)N[C@@H](C)C(=O)N1[C@H](C(=O)O)C[C@@H]2CCC[C@@H]21
not listed: [8]
inactive: all other assays above

CCC(CC)(CC(=O)Nc1cccc(/C=C/c2nc(C3CCC3)cs2)c1)C(=O)O
not listed: [8]
inactive: all other assays above

O=C(O)P(=O)(O)O
inactive: all assays above

COP(=O)(OC)OC(c1ccc(Cl)cc1)P(=O)(OC)OC (stereo unspecified)
not listed: [8]
inactive: all other assays above

CCCCCCCC/C=C\CCCCCCCCN
not listed: [8]
inactive: all other assays above

CC(=O)OCC1=C(C(=O)O)N2C(=O)[C@@H](NC(=O)CSc3ccncc3)[C@H]2SC1
not listed: [8]
inactive: all other assays above

CC(C)Cn1cnc2c1c(=O)n(C)c(=O)n2C
not listed: [8] | [10]
inactive: all other assays above

C=CCN1CCc2nc(N)sc2CC1
not listed: [8] | [10]
inactive: all other assays above

CCc1cc(Cl)c(OC)c(C(=O)NC[C@@H]2CCCN2CC)c1O
not listed: [8]
inactive: all other assays above

CCN(CC)CCNC(=O)COc1ccc(OC)cc1
not listed: [8]
inactive: all other assays above

CC(=O)O[C@H]1C[C@@H]2CC[C@@H]3[C@H](CC[C@@]4(C)[C@H]3C[C@H]([N+]3(C)CCCCC3)[C@@H]4OC(C)=O)[C@@]2(C)C[C@@H]1N1CCCCC1
not listed: [8] | [10]
inactive: all other assays above

C=C[C@H]1CN2CC[C@H]1C[C@@H]2[C@@H](O)c1ccnc2ccc(OC)cc12
inactive: all assays above

CCCCCCCCCCCCCC(=O)OC(C)C
not listed: [8] | [10]
inactive: all other assays above

c1ccc(CC2=NCCN2)cc1
not listed: [8]
inactive: all other assays above

CC(=O)NC(=O)c1ccccc1O
not listed: [8]
inactive: all other assays above

NCc1ccccc1Sc1ccccc1CO
not listed: [8] | [10]
inactive: all other assays above

CC(C)(C)NCC(O)COc1cccc2c1C[C@H](O)[C@H](O)C2 (stereo partly specified)
not listed: [8]
inactive: all other assays above

N#C/C(=C1\SCC(c2ccccc2Cl)S1)n1ccnc1 (stereo unspecified)
not listed: [8]
inactive: all other assays above

Cl/C(=C\n1cncn1)c1ccc(Cl)cc1Cl
not listed: [8] | [10]
inactive: all other assays above

CC(C)Nc1cccnc1N1CCN(C(=O)c2cc3cc(NS(C)(=O)=O)ccc3[nH]2)CC1
not listed: [8] | [10]
inactive: all other assays above

CC(=O)O[C@]1(C(C)=O)CC[C@H]2[C@@H]3C=C(C)C4=CC(=O)CC[C@]4(C)[C@H]3CC[C@@]21C
not listed: [8]
inactive: all other assays above

Cc1cn([C@H]2C[C@H](F)[C@@H](CO)O2)c(=O)[nH]c1=O
not listed: [8] | [10]
inactive: all other assays above

C[N+]12CCC(CC1)C(OC(=O)C(O)(c1ccccc1)c1ccccc1)C2 (stereo unspecified)
not listed: [8]
inactive: all other assays above
